ELG1 genotox = inducers of genotoxicity in HEK293T ELG1-luciferase cells; HEK293T ELG1-luciferase reporter, luminescence, 16 h; Potency, µM (doses to about 46 µM), inactives show top-dose activity change, positive = activation, most hits filed as activators; 1.3% of 330,000 active; AID 504466; further: % of control where 0% means no effect; nearly all actives have a fitted effect of over 60% in size
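HEK293T cells expressing luciferase-tagged ELG1 were exposed to compound or DMSO vehicle for 16 hr at 37 °C and 5% CO2. Luciferase activity was then measured with ONE-Glo after 30 min at room temperature.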
ELG1 DNA repair = ELG1-dependent DNA repair inhibition. Potency, µM (highest dose often 46.1 µM), for the others: at the top dose activity change, negative = inhibition, most hits filed as inhibitors. HEK293T ELG1-luciferase reporter, luminescence, 16 h; DNA damage induced by 5-fluorouridine. AID 504467. 2.3% of 330,000 active; further: on the % scale 0 is the no-effect control and ±100 the full control effect; nearly all actives have a fitted effect of over 55% in size
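Cells (2,000 per well) received 5-fluorouridine plus test compound or DMSO and were incubated 16 hr at 37 °C, 5% CO2. Luciferase activity was read by luminescence 30 min after ONE-Glo addition; signal suppression marked inhibition of damage-induced ELG1 function.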
FLuc modulator = firefly luciferase modulation, counter-screen for miR-21 project; AID 588342; Potency, µM (series often up to 57.5 µM), for inactives: at the top dose activity change, negative = inhibition, actives largely listed as inhibitors; 6.9% of 360,000 active; purified FLuc, Km substrates, luminescence inhibition;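 further: plate controls were vehicle for no effect and reference inhibitor for full effect; nearly all actives have a fitted effect of over 55% in size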
Target sequence (P08659 whole entry, looked up): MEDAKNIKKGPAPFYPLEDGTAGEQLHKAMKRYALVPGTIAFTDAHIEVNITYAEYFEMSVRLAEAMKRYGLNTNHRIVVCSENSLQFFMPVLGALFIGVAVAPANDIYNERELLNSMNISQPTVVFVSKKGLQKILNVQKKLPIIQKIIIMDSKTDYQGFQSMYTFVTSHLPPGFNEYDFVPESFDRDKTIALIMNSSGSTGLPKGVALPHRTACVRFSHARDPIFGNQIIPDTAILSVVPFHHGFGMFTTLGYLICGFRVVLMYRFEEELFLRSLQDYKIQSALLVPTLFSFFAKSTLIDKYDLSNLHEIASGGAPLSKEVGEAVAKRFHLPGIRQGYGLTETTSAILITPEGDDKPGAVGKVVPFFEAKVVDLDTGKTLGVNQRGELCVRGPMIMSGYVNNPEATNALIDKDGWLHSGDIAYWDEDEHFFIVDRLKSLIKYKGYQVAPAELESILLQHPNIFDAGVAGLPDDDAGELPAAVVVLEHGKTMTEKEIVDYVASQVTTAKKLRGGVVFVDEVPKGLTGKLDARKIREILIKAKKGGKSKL
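Purified P. pyralis luciferase (10nM final) with 10uM D-luciferin and 10uM ATP (Km levels) in 50mM Tris acetate pH 7.5, 10mM Mg acetate, 0.01% Tween-20, 0.05% BSA; qHTS 6-point titration, ~60 µM downward; luminescence read.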
SMN2 splice enh = increases expression of the SMN2 splice variant | 2.8% of 210,000 active | Potency, µM (titrated, usually from 46.1 µM), for the others: at the top dose activity change, positive = activation, most hits filed as activators | HEK293 SMN2-luciferase splicing reporter, luminescence, 30-36 h | AID 1458; further: % of control where 0% means no effect; nearly all actives have a fitted effect of over 55% in size
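HEK293 cells carry an SMN2 […]–luciferase reporter in which exon 7 inclusion puts luciferase in frame. Cells were plated 10-12 h before compound addition, then incubated 30-36 h at 37C. ONE-Glo luminescence was read; sodium butyrate at 4.5 mM final served as control.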
NPC1 prom act = activates the NPC1 promoter | Potency, µM (highest dose often 9.22 µM), without a hit: top-dose activation, actives largely listed as activators | 2.4% of 320,000 active | AID 485313 | Huh7 NPC1 promoter luciferase reporter, 24 h; further: % of control where 0% means no effect; nearly all actives have a fitted effect of over 60% in size
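Compounds in DMSO were transferred onto Huh7 NPC1-luciferase reporter cells pre-incubated 2 h; after 24 h at 37 °C, Amplite reagent was dispensed and luminescence recorded 10 min later.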
Rab9 promoter act = activators of Rab9 promoter; AID 485297; 2.8% of 320,000 active; Huh7 Rab9 promoter-luciferase reporter, luminescence, 24 h; Potency, µM (series often up to 9.22 µM), inactives show top-dose activation, negative = inhibition, actives largely listed as activators; further: % of control where 0% means no effect; nearly all actives have a fitted effect of over 60% in size
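Luminescence from Amplite-detected luciferase (10 minutes, ambient) reports Rab9 promoter activation. Before that, stable Rab9-luciferase Huh7 cells (1500/well, reduced-serum OP-MEM I plus 10% FBS) were exposed to compound for 24 hours at 37C.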
The depositor's hits bear a star; [ ] = another dose, or the depositor's remark. Most compounds without a hit are left out; they make up all but 9.4% or so of the library. The call rests on the fitted dose curve; in most records, active means well fitted curve in the direction sought with a large enough effect; inconclusive means small, poorly fitted or top-dose-only effect, or another doubt; inactive means no such curve, though single readings can be large; an effect the other way counts as inactive or inconclusive. Potency means the concentration at half of the fitted maximal effect.

How did N#Cc1ccc(-c2ccc(OCC(=O)Nc3cccnc3)cc2)cc1 do in these assays?
ELG1 genotox: -11%; ELG1 DNA repair: 15µM*; FLuc modulator: inconclusive; NPC1 prom act: -7%; Rab9 promoter act: -6%

What do the screens show for `N#C/C(=C\c1ccc(N2CCOCC2)c([N+](=O)[O-])c1)c1nc2ccccc2[nH]1`?
ELG1 genotox: -1%; ELG1 DNA repair: inconclusive; FLuc modulator: 15µM*; SMN2 splice enh: -7%; NPC1 prom act: 18%; Rab9 promoter act: -1%

What do the screens show for `COc1ccc2nc(SCC(C)=O)c(C#N)cc2c1`?
ELG1 genotox: 2.1µM*; ELG1 DNA repair: inconclusive; FLuc modulator: 1.1µM*; SMN2 splice enh: 2µM*; NPC1 prom act: inconclusive; Rab9 promoter act: 1µM*

How did O=C(CNc1ccc(F)cc1)N/N=C/c1c(O)ccc2ccccc12 do in these assays?
ELG1 genotox: inconclusive; ELG1 DNA repair: -28%; FLuc modulator: -16%; NPC1 prom act: -10%; Rab9 promoter act: -10%

Results for COc1ccccc1N=Nc1nc(-c2ccccc2)c(-c2ccccc2)[nH]1 ?
ELG1 genotox: -7%; ELG1 DNA repair: 23µM*; FLuc modulator: 12µM*; SMN2 splice enh: 0%; NPC1 prom act: -3%; Rab9 promoter act: 0%

Results for COc1ccc(CNC(=O)c2cc(-c3ccco3)on2)cc1 ?
ELG1 genotox: 3%; ELG1 DNA repair: 4%; FLuc modulator: -9%; SMN2 splice enh: 7%; NPC1 prom act: 0%; Rab9 promoter act: 8%

Results for C[C@@H]1CN([C@@H](C)CO)C(=O)Cc2cc(NC(=O)Nc3ccc(C(F)(F)F)cc3)ccc2O[C@@H]1CN(C)S(=O)(=O)c1ccc(Cl)cc1 ?
ELG1 genotox: -6%; ELG1 DNA repair: 21µM*

What do the screens show for `O=C(NC(=S)Nc1ccccc1)c1cccs1`?
ELG1 genotox: inconclusive; ELG1 DNA repair: inconclusive; FLuc modulator: 17µM*; NPC1 prom act: 2µM*; Rab9 promoter act: inconclusive

Results for COc1cc(NC(=O)Cn2c(=O)n(Cc3ccccc3Cl)c(=O)c3cc(OC)c(OC)cc32)cc(OC)c1 ?
FLuc modulator: -1%; SMN2 splice enh: -2%

How did Cc1ccc(C(=O)Nc2ccc(NC(=O)c3ccco3)c(C)c2)cc1 do in these assays?
ELG1 genotox: inconclusive; ELG1 DNA repair: inconclusive; FLuc modulator: 5.4µM*; NPC1 prom act: 21%; Rab9 promoter act: 30%

What do the screens show for `COC(=O)c1cn(NC(=O)c2ccncc2)c(=O)c2ccccc12`?
ELG1 genotox: -1%; ELG1 DNA repair: 0%; FLuc modulator: 4%; SMN2 splice enh: -6%; NPC1 prom act: 2%; Rab9 promoter act: -5%

How did Cc1oc2c(c1C(=O)Nc1ccccc1Br)C1=NCCN1C=N2 do in these assays?
FLuc modulator: -3%

How did COc1ccc(-c2nsc(NC(=O)c3ccccc3Br)n2)cc1 do in these assays?
FLuc modulator: 17µM*; SMN2 splice enh: 13%

Results for COc1ccc(OCCSc2ncnc3nc[nH]c23)cc1 ?
ELG1 genotox: inconclusive; ELG1 DNA repair: -1%; FLuc modulator: 17µM*; SMN2 splice enh: -18%; NPC1 prom act: inconclusive; Rab9 promoter act: inconclusive

Results for CS(=O)(=O)N1CCC2(CCCN(Cc3cc(C(F)(F)F)cc(C(F)(F)F)c3)C2)CC1 ?
SMN2 splice enh: -12%

What do the screens show for `COC(=O)c1ccccc1NC(=O)CSc1nc2ccccc2nc1Cc1ccc(F)cc1`?
FLuc modulator: -2%

How did CC(=O)Nc1ccc(NS(=O)(=O)c2c(C(=O)N3CCC(C)CC3)c(C)n(C)c2C)cc1 do in these assays?
FLuc modulator: -4%

How did CC(C)Oc1ccc(CNC(=O)c2ccc3nc(C(C)C)oc3c2)cc1 do in these assays?
FLuc modulator: 3%

Results for Cc1ccc(-n2c(SCC(=O)N3CC(=O)Nc4ccccc43)nc3ccccc3c2=O)cc1 ?
ELG1 genotox: -1%; ELG1 DNA repair: 18µM*; FLuc modulator: 3%; NPC1 prom act: 1%; Rab9 promoter act: -8%

Results for CCOc1ccc(C(=O)Nc2cccc(-c3nc4cccnc4s3)c2C)cc1OCC ?
FLuc modulator: 2%

Results for COC1=C(OC)C(=O)c2ccccc2C1=O ?
SMN2 splice enh: -96%; NPC1 prom act: -24%[46.1 µM]; Rab9 promoter act: -42%[46.1 µM]

Results for COc1cccc(CNC(=O)c2ccc(-n3c(C)cc4c3CCCC4)cc2)c1 ?
FLuc modulator: -3%

What do the screens show for `O=C(O)/C=C/c1ccc(OCc2cccc(F)c2)cc1`?
ELG1 genotox: 26%; ELG1 DNA repair: inconclusive; FLuc modulator: 17µM*; NPC1 prom act: 1%; Rab9 promoter act: -2%

What do the screens show for `CCOCCCNC(=O)Cn1ncc2c([nH]c3ccccc32)c1=O`?
FLuc modulator: -2%

Results for COc1cccc(/C=C/c2nc(C#N)c(N3CCN(C)CC3)o2)c1 ?
FLuc modulator: 1%; SMN2 splice enh: -5%

Results for CC1(C)CC(N2CCCC2)=CC(=[N+]2CCCC2)C1 ?
ELG1 genotox: -7%; ELG1 DNA repair: -8%; FLuc modulator: 2%; SMN2 splice enh: -68%; NPC1 prom act: -31%; Rab9 promoter act: -38%

What do the screens show for `O=C(COC(=O)Cc1c(Cl)cccc1Cl)Nc1ccc(OC(F)(F)F)cc1`?
ELG1 genotox: 2%; ELG1 DNA repair: inconclusive; FLuc modulator: -7%; SMN2 splice enh: 5%; NPC1 prom act: 1%; Rab9 promoter act: -6%

What do the screens show for `Cc1ccc(N(C)C)cc1`?
SMN2 splice enh: -8%

Results for Cn1c(NCc2c(O)ccc3ccccc23)nc2ccccc21 ?
ELG1 genotox: -1%; ELG1 DNA repair: inconclusive; FLuc modulator: inconclusive; SMN2 splice enh: 9%; NPC1 prom act: -1%; Rab9 promoter act: -9%

Results for O=[N+]([O-])c1ccc(-n2cnc3ccccc32)c([N+](=O)[O-])c1 ?
ELG1 genotox: -14%; ELG1 DNA repair: 23µM*; FLuc modulator: -3%; NPC1 prom act: -4%; Rab9 promoter act: -1%
